Here are results for 7 compounds from PubChem BioAssay (NCATS).

A short description of test [1]: qHTS profiling of the MIPE4 collection as inhibitors of Plasmodium falciparum (3D7) proliferation (AID 743344; call rule not given here;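 note: scaled between DMSO vehicle wells and 0.29 µM artemisinin as full inhibition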). The note with it: P. falciparum 3D7 in erythrocytes, SYBR Green DNA fluorescence, 72 h; at 28.5 µM unless noted. In a few lines: (§1)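 Erythrocytes infected with P. falciparum (0.3% parasitemia, 2.5% hematocrit) incubated with compounds 72 h at 37 C, 5% CO2. Lysis with saponin/Triton buffer containing SYBR Green I, overnight at room temperature in the dark; DNA fluorescence (485/535 nm) normalised to 0.29 uM artemisinin and DMSO.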
A general note: qHTS replaces the single test concentration by a dilution series.

Test [2] in a line: qHTS profiling of the MIPE4 collection as inhibitors of Plasmodium falciparum (DD2) proliferation (AID 743345; call rule not given here). The settings on record: P. falciparum Dd2 in erythrocytes, SYBR Green DNA, 72 h; at 28.5 µM unless noted. A digest of the protocol:
as §1

The nature of test [3]: qHTS profiling of the MIPE4 collection as inhibitors of Plasmodium falciparum (DD2) proliferation (Rep 2) (AID 743346; call rule not given here). The settings on record: P. falciparum Dd2 in erythrocytes, SYBR Green DNA, 72 h; at 28.5 µM unless noted. In a few lines:
as §1

Test [4] can be described thus: qHTS profiling of the MIPE4 collection as inhibitors of Plasmodium falciparum (HB3) proliferation (AID 743347; call rule not given here;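 note: plate controls were DMSO vehicle wells for no effect and artemisinin wells for full effect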). The note with it: P. falciparum HB3 in erythrocytes, SYBR Green DNA, 72 h; at 28.5 µM unless noted. A digest of the protocol:
as §1

Test [5] can be described thus: High-throughput drug toxicity screening in the BPDCN cell line Gen2.2 (AID 1224824; call rule not given here;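 note: cells exposed to compounds for 48 h before reading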). The note with it: Gen2.2 BPDCN cells; at 45.8 µM (top of the series) unless noted. In a few lines: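 Seed 500 exponentially growing Gen2.2 cells/well; add compounds by pin tool; incubate 48 h, 37 °C, 5% CO2; add CellTiter-Glo, 15 min RT; read luminescence. % activity vs DMSO (100%) and bortezomib (0%).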

The nature of test [6]: High-throughput drug toxicity screening in the BPDCN cell line Cal-1 (AID 1224825; call rule not given here). The settings on record: Cal-1 BPDCN cell viability, qHTS; at 45.8 µM (top of the series) unless noted. In a few lines:
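500 Cal-1 cells/well, RPMI + glutamine + 10% FBS (phenol red-free); cpd added by pin tool; 48 h, 37C, 5% CO2; CTG 15 min RT, lumi read. Normalised: DMSO 100%, bortezomib 9.2 uM 0%.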

A short description of test [7]: qHTS assay for measurement of the activity of small molecule inhibitors on Zika virus induced Caspase-3 activity in human iPSC derived neural progenitor cells (hNPCs) (AID 1224857). Note: % of control where 0% means no effect; nearly all actives have a fitted effect of over 65% in size. A digest of the protocol: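 hNPCs seeded 350 cells/well, cultured 16–20 h; compounds added 1 h before ZIKV (2 FFU/cell), 37 C 6 h. Caspase-Glo 3/7 luminescence after 30 min RT; % inhibition from induction scaled to uninfected (0%) and infected (100%) wells.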

Test [8] is described as follows: qHTS assay for measurement of the activity of small molecule inhibitors on Zika virus induced Caspase-3 activity in human astrocytoma cells (AID 1224859).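 Note: plate controls were ZIKV-infected untreated cells for no effect and uninfected cells for full effect.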 In a few lines:
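Luminescence read-out (Caspase-Glo 3/7, 30 min RT) of caspase activity in SNB-19 cells infected 6 h with ZIKV, 2 FFU/cell, after 1 h compound pretreatment; % inhibition from induction normalised to uninfected (0%) and infected (100%) wells.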

The nature of test [9]: qHTS Screen of the MIPE 4.0 Collection Against Ewings Sarcoma (RDES) (AID 1259252). Note: nearly all actives have a fitted effect of over 35% in size. Note: potency is the fitted concentration of half-maximal effect. In a few lines:
(§2)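 After a 4 h attachment period in RPMI/5% FBS, cells were pin-dosed with test compounds; DMSO served as negative and 9.2 uM bortezomib (final) as positive control. Luminescent CellTiter-Glo signal at 48 h defined viability.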

Test [10] is described as follows: qHTS Screen of the MIPE 4.0 Collection Against Ewings Sarcoma (TC71) (AID 1259253). Note: nearly all actives have a fitted effect of over 40% in size. Note: potency is the fitted concentration of half-maximal effect. In a few lines:
as §2

A short description of test [11]: qHTS Screen of the MIPE 4.0 Collection Against Ewings Sarcoma (TC32) (AID 1259256). Note: nearly all actives have a fitted effect of over 45% in size. Note: potency is the fitted concentration of half-maximal effect. In a few lines:
as §2

The nature of test [12]: qHTS profiling for inhibitors of Plasmodium falciparum (HB3) proliferation (AID 743324).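 Note: 100% = DMSO vehicle wells and 0% = artemisinin-treated control wells.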 The settings on record: Plasmodium falciparum HB3 blood-stage proliferation; at 28.7 µM (top of the series) unless noted. In a few lines:
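P. falciparum HB3 grown in erythrocytes (0.3% parasitemia, 2.5% hematocrit final) with compound for 72 h at 37 C, 5% CO2. Parasite DNA detected by SYBR Green after saponin/triton lysis overnight; normalized to 0.29 uM artemisinin and DMSO.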

Test [13] can be described thus: Identifying Small Molecule Inhibitors of Pancreatic Cancer Stem Cells (SN12C, Adherent) (AID 1259358).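 Note: cell survival measured after 48 h of compound exposure.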 Note: potency is the fitted concentration of half-maximal effect. A digest of the protocol:
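Adherent (2D) versus sphere (3D) formats; spheres generated 14 d in SCM beforehand. Compound transferred by pin tool after 4 h, 48 h incubation, CellTiter-Glo endpoint.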

A short description of test [14]: Identifying Small Molecule Inhibitors of Pancreatic Cancer Stem Cells (SN12C, Spheroid) (AID 1259360).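 Note: 100% = DMSO-treated cells and 0% = wells without cells.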 The note with it: Potency: SN12C spheroid viability. A digest of the protocol: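 Cytotoxicity read by CellTiter-Glo luminescence after 48 h compound exposure at 37C; percent activity scaled between DMSO-treated cells and cell-free wells. Spheroid formats used cells pre-formed 14 days in stem cell media on hydrogel.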

Test [15] in a line: qHTS assay to identify small molecule inhibitors of chordoma cells - UCH-1 (AID 1259355). Note: % is set by controls: 0 for no effect and ±100 for the full control effect; nearly all actives have a fitted effect of over 55% in size. A digest of the protocol: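 Seed 800 cells per well; incubate overnight at 37 C, 5% CO2. Add test compounds (15 concentrations), then the auranofin–topoisomerase-agent combination. Incubate 48hr, add CellTiter-Glo, wait 30min, read luminescence.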

Results filed as inconclusive are left out. Active and inactive are the calls of the source. Unless noted, calls come from the whole dose curve; as a rule, active = well fitted curve in the direction sought with a large enough effect; inconclusive = small, poorly fitted or top-dose-only effect, or another doubt; inactive = no such curve, though single readings can be large; an effect the other way counts as inactive or inconclusive.

Compound `CCC[C@H](N[C@@H](C)C(=O)N1[C@@H]2CCCC[C@H]2C[C@H]1C(=O)O)C(=O)OCC` registered a parasite growth, % of DMSO control in test [1] of 69%. The parasite growth remaining, % of DMSO control (lower = more inhibition) in test [2] amounted to 77.5%. Besides, the parasite growth, % of control (lower = inhibition) in test [3] amounted to 41.1%. Further, the growth, % of control in [4] came out at 98.7%. In addition, in test [5], the cell viability, % of control (lower = more cytotoxic) turned out to be 64.1%. In addition, in test [6], the viability (% of control) stood at 104%. For the same compound, the Potency result in [7], in [8], in test [9] and in test [11] was “inactive” throughout. Moreover, in test [10], the Potency was 14.8 µM (active).
Regarding `CCOC(=O)N1CCN([N+]([O-])=NOc2cc(ON=[N+]([O-])N3CCN(C(=O)OCC)CC3)c([N+](=O)[O-])cc2[N+](=O)[O-])CC1`, the parasite growth, % of DMSO control in test [1] was determined as 56.9%. The same compound yielded a parasite growth remaining, % of DMSO control (lower = more inhibition) in test [2] of 45.7%. Besides, in [3], the parasite growth, % of control (lower = inhibition) came to 49.8%. The compound also gave a growth, % of control in [4] of 48%. The cell viability, % of control (lower = more cytotoxic) in [5] is 87.7%. Besides, in test [6], the viability (% of control) was 81.2%. For the same compound, the Potency entry in test [7], in test [8], in test [9] and in test [10] was “inactive” each time. The Potency in test [11] was 4.18 µM (active).
With `COc1cc2nccc(Oc3ccc(NC(=O)Nc4cc(C)on4)c(Cl)c3)c2cc1OC`, the remaining proliferation (% of control), lower = more inhibition in test [12] worked out at 11.5%. For the same compound, in [1], the parasite growth, % of DMSO control came to 7.24%. The compound also displayed a parasite growth remaining, % of DMSO control (lower = more inhibition) in test [2] of 22.7%. The parasite growth, % of control (lower = inhibition) in test [3] amounted to 27.3%. In addition, in test [4], the growth, % of control was 3.73%. Also, the cell viability, % of control (lower = more cytotoxic) in test [5] was determined as 52.1%. Moreover, in test [6], the viability (% of control) turned out to be 13%. The Potency entry in test [7] and in test [8] was “inactive” each time. For the same compound, the Potency in test [9] was 2.35 µM (active); in [10], 2.64 µM (active); in [11] it was 2.96 µM (active); in test [13], 16.6 µM (active).
As to `O=C(Nc1cccc(C(F)(F)F)c1)Nc1cc(S(=O)(=O)NC2CC2)ccc1-c1ccsc1`, in [2], the parasite growth remaining, % of DMSO control (lower = more inhibition) worked out at 82.2%. The parasite growth, % of control (lower = inhibition) in test [3] was 51.8%. Moreover, in test [5], the cell viability, % of control (lower = more cytotoxic) was 316%. In addition, the viability (% of control) in test [6] was determined as 68.8%. The Potency result in test [7] and in test [8] was “inactive” in each case. The Potency in [9] is 20.9 µM (active); in test [10] it was 20.9 µM (active); in test [11], 18.7 µM (active).
Regarding `C[C@@H]1O[C@@H](O[C@H]2CC[C@@]3(C)[C@H](CC[C@@H]4[C@H]3C[C@@H](O)[C@]3(C)[C@@H](C5=CC(=O)OC5)CC[C@]43O)C2)C[C@H](O)[C@@H]1O[C@H]1C[C@H](O)[C@H](O[C@H]2C[C@H](O)[C@@H](O)[C@@H](C)O2)[C@H](C)O1` (stereo in doubt), the parasite growth, % of DMSO control in test [1] amounted to 57.6% [at 57.5 µM]. This compound showed a parasite growth remaining, % of DMSO control (lower = more inhibition) in test [2] of 91.8% [at 57.5 µM]. For the same compound, the parasite growth, % of control (lower = inhibition) in test [3] is 67.5% [at 57.5 µM]. Further, the growth, % of control in test [4] worked out at 57% [at 57.5 µM]. Moreover, the cell viability, % of control (lower = more cytotoxic) in [5] was found to be 7.85% [at 92.2 µM]. Also, in test [6], the viability (% of control) was 4.87% [at 92.2 µM]. Also, the Potency result in test [7] and in [8] was “inactive” in each case. In addition, the Potency in test [9] is 0.34 µM (active); in [10], 0.241 µM (active); in test [11], 0.241 µM (active).
In turn, `Cc1nn(Cc2ccccc2Cl)c(C)c1CN(C)CC(O)COc1ccc(Cl)cc1` (stereo not given) yielded a remaining proliferation (% of control), lower = more inhibition in test [12] of 8.74%. In test [1], this compound yielded a parasite growth, % of DMSO control of 9.8%. In [2], this compound displayed a parasite growth remaining, % of DMSO control (lower = more inhibition) of 18.8%. In addition, in [3], the parasite growth, % of control (lower = inhibition) is 16.7%. This compound returned a growth, % of control in test [4] of 7.87%. For the same compound, the cell viability, % of control (lower = more cytotoxic) in [5] was found to be 18%. The viability (% of control) in test [6] is 53.4%. Further, the Potency entry in test [7], in test [8], in test [13] and in [14] was “inactive” in each case. Also, the Potency in [9], in [10] and in [11] was 23.5 µM (active) in each case.
In test [1], `N#Cc1c(N(CC(=O)O)CC(=O)O)sc(C(=O)O)c1CC(=O)O` registered a parasite growth, % of DMSO control of 86.7%. This compound registered a parasite growth remaining, % of DMSO control (lower = more inhibition) in [2] of 91.9%. The parasite growth, % of control (lower = inhibition) in [3] stood at 139%. This compound came in with a growth, % of control in test [4] of 105%. Further, the cell viability, % of control (lower = more cytotoxic) in test [5] came to 5.77%. The viability (% of control) in [6] is 9.17%. For the same compound, the Potency result in test [7], in test [8], in test [9] and in [10] was “inactive” each time. Moreover, the result in [15] was inactive.
